# Assay results as given in PubChem BioAssay AID588795 (National Center for Advancing Translational Sciences (NCATS), 2011).
# Values joined by “and” are separate entries in the source; they are usually repeats but may differ in a detail not shown here. Identical values can stand only once. Among all 390,000 compounds or so, about 1,400 (0.36%) were called active. Another 2% or so got no clear call; they are omitted. The sample as a whole holds a higher share of actives than the screen did. Unmarked numbers belong to inactive results. Calls follow the shape of the dose curve; as a rule, active = well fitted inhibition curve with a large enough effect; inconclusive = small, poorly fitted or top-dose-only effect; inactive = no such curve, though single readings can be large or run the other way.
# Target: Flap endonuclease 1 (Homo sapiens) (UniProt P39748)
# Sequence (P39748 whole entry, looked up): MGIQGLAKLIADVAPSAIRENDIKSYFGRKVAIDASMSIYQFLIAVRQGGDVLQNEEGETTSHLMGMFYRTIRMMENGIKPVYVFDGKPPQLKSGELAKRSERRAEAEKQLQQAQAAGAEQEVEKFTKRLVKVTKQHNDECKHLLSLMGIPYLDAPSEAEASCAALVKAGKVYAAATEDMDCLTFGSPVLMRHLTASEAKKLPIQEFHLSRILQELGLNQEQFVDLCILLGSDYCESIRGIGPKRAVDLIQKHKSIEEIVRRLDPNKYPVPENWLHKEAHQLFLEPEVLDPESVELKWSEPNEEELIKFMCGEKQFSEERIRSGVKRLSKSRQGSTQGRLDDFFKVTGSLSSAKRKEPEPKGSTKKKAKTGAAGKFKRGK
# Test: qHTS Assay for the Inhibitors of Human Flap endonuclease 1 (FEN1). Also: nearly all actives have a fitted effect of over 65% in size.
# Conditions: Recombinant FEN1 flap cleavage, fluorescence, 15 min; series mostly up to 114 µM; activity change, negative = inhibition: at the top concentration
# Outline: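 In this screen, 50 nM flap DNA substrate was added to 10 nM FEN1 pretreated with compound for 15 min at room temperature; cleavage was followed with reads at 0 and 15 min, and Hill fitting gave concentration–response parameters.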
# % is scaled to controls: 0 for no effect and ±100 for the full control effect; potency is read from the fitted curve at half-maximal effect.
Compound,"activity change, negative = inhibition",Potency
C=CCNC(=O)c1ccc2nc(-c3ccco3)c(-c3ccco3)nc2c1,-23.2%,
Cc1csc[n+]1CCC1CCCCC1,3.23%,
CN(C)c1ccc(/C=N\Nc2ccc([N+](=O)[O-])cc2[N+](=O)[O-])cc1Cl,2.15%,
CCCCOc1ccc(C(=O)NO)cc1,0.524%,
CCCCOc1ccc(CN2C(=O)C(=O)c3cc(Br)cc(C)c32)cc1OC,-12.5%,
Cc1ccc(-c2nnc3ccc(SCC(N)=O)nn23)cc1,-1.5%,
COC(=O)CCCC1=CC2=CC(=O)C(C)(OC(=O)c3cccs3)C(=O)C2=CN1c1cccc(C#N)c1 (centres undefined),-1.74%,
CC(C)(C)C1CCC(NC(=O)c2cnn3c2NC(=C2CC2)C=C3C(F)F)CC1 (centres undefined),-7.54%,
OC(CBr)CN1CCCCC1 (centres undefined),-5.74%,
CCc1ccc2nc3sc(C(=O)Nc4nnc(CC)s4)c(N)c3cc2c1,,44.7 µM (active)
CC[n+]1cc(C)ccc1/C=C/c1ccc(N(C)C)cc1,-25%,
O=c1[nH]c2ccccc2n2c(-c3ccccc3)nnc12,,79.4 µM (active) and 20 µM (active)
CCN(CC)N=Nc1cccc(NC(C)=O)c1,,89.1 µM (active)
CSc1nnc(SCc2nc3sc(C(=O)O)c(C)c3c(=O)[nH]2)s1,,20 µM (active)
CCOC(=O)c1[nH]c2ccc(OC)cc2c1NC(=O)N1CCOCC1,-2.89%,
Clc1cccc[n+]1CCCC[n+]1ccccc1Cl,,79.4 µM (active)
NS(=O)(=O)c1ccc(NC(=O)CSc2nnc3c(n2)[nH]c2ccccc23)cc1,11.1%,
O=C(c1ccc2c(=O)n(Cc3ccco3)c(=S)[nH]c2c1)N1CCCC1,5.1%,
CCOc1ccc(NC(=O)c2ncoc2-c2ccco2)cc1,-10.3%,
N#CC1=C(N)Oc2cc(O)ccc2C1C1CCCCC1 (centres undefined),0.703%,

Compound,"activity change, negative = inhibition",Potency
COc1ccc(OC)c(NC(=O)Cc2cccs2)c1,-1.63%,
C(=Nc1ccc(/C=C/c2ccnc3ccccc23)cc1)c1cc2c3c(c1)CCCN3CCC2,-9.3%,
Cc1sc2nc(CSCC(=O)NC3CCCCC3)[nH]c(=O)c2c1C,-2.42%,
Cc1cccc(NC(=O)COC(=O)c2ccccc2OCc2cccc(Br)c2)c1,-18%,
CC1(C)CC(=O)c2cc(C(=O)NCc3ccccc3)c(=O)[nH]c2C1,11.9%,
COc1nc(N=C(N)N)nc2c(C)cccc12,,39.8 µM (active)
CO/N=C/c1ccc(N2CCN(C(=O)c3cccc(Cl)c3)CC2)c([N+](=O)[O-])c1,-3.16%,
Cc1ccc2ccc3c(c2n1)NS(=O)(=O)c1ccccc1-3,13.3%,
CC(=O)Nc1cccc(C(=O)OCC(=O)c2ccc3c(c2)OCO3)c1,1.33%,
COc1ccc2[nH]c3c(C)c4cc[n+](C)cc4c(C)c3c2c1,,2.24 µM (active)
CCOc1ccccc1N(CC)C(=O)Nc1cn(C)c(=O)c2ccccc12,-6.42%,
CN(CCC#N)c1ccc(C=O)cc1,19.2%,
O=C(COC(=O)c1ccc(O)cc1O)NC(=O)c1ccccc1,-0.462%,
CC(C)(C)c1ccc(S(=O)(=O)Nc2ccc(O)c(Sc3nc4ccccc4s3)c2)cc1,-27%,
CNCCCOc1cc2nc(N3CCCN(C)CC3)nc(NC3CCN(C)CC3)c2cc1OC,,22.4 µM (active)
O=C(Nc1ccccc1C(F)(F)F)c1nc(S(=O)(=O)Cc2ccccc2F)ncc1Cl,-25%,
CN(CCOc1ccccc1)C(=O)c1cc(-c2ccco2)nc2ccccc12,6.29%,
Cc1cc[n+](C2CCCCC2)cc1,1.59%,
CCOC(=O)C1Nc2ccc(C(F)(F)F)cc2C2C=CCC12 (centres undefined),-23.5%,
O=C(Nc1ccccc1)c1ccccc1OCc1ccccc1,-4.93%,

Compound,"activity change, negative = inhibition",Potency
CCN(CC)/[N+]([O-])=N/OCOC(=O)Cc1c(C)n(C(=O)c2ccc(Cl)cc2)c2ccc(OC)cc12,-21%,
COc1ccc(NC(=O)CN2C(=O)C(c3ccccc3)=NC23CCCCCC3)cc1OC,-12.5%,
COc1ccc(Nc2cc(C(=O)NCCCN(C)c3ccccc3)c3ccccc3n2)c(OC)c1,1.8%,
O=C1C[C@H]2C=CCc3cccc(c32)CN1Cc1ccccc1,-2.58%,
O=C1CC(c2ccccc2)CC2=C1C(c1ccco1)n1nc(C(F)(F)F)nc1N2 (centres undefined),-5.72%,
C=COC(=O)N1CCN(/[N+]([O-])=N/Oc2ccc([N+](=O)[O-])cc2[N+](=O)[O-])CC1,-25.1%,
COc1ccc(Cc2nnc(NC(=O)Cc3cccs3)s2)cc1,,56.2 µM (active)
COc1ccc(CN(Cc2ccccc2)C(=O)c2ccc(O)cc2)cc1COc1ccc(NC(C)=O)cc1,-4.6%,
Cc1ccc(-c2cc(N)n(Cc3cccc(Cl)c3)n2)cc1,-16.4%,
Cc1ccc(C=O)cc1Cl,-1.08%,
COCCNC(=O)Nc1ccc2nc(-c3ccco3)c(-c3ccco3)nc2c1,,11.2 µM (active)
CCOC(=O)COc1cc(OCC(=O)OCC)c2c(=O)cc(-c3ccccc3)oc2c1,5.91%,
COc1ccccc1NC(=O)CSc1oc(-c2ccco2)nc1S(=O)(=O)c1ccc(Br)cc1,-7.55%,
CN(C)c1ccc(/C=C/c2sc3ccccc3[n+]2C)cc1,,50.1 µM (active)
O=C(COC(=O)c1ccccc1OCCOc1ccccc1)Nc1cccc(Br)c1,8.01%,
Cc1nc(/N=C(\N)NC(=O)NC2CCCCC2)nc2ccccc12,-21.2%,
O=C1COc2ccc(-c3csc(-c4ccc(Cl)cc4)n3)cc2N1,1.81%,
O=C(NNC(=O)c1ccccc1O)c1ccccc1O,-1.19%,
COc1ccc(CCNC(=O)C(=O)NCC(c2ccco2)S(=O)(=O)c2cccs2)cc1OC (centres undefined),-4.25%,
